Source: PubChem BioAssay
An excerpt weighted towards active compounds, which were near 7.6% of everything screened.
Cy5 interf NS3h = Cy5 fluorescence quenchers or enhancers, artefact control for HCV NS3 helicase inhibitor project, biochemical, ChemBridge library, Cy5 readout; fluorescence interference ratio at 100 µM; 16,000 tested, 6% active; AID 720488, 2013; Cy5-dT15 DNA with NS3h, fluorescence interference; actives lie on both sides; signal over control mean, under 1 quenches;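 active means compound fluorescence over control fluorescence at most 0.8, a quencher, or at least a set upper limit, an enhancer; inactive means ratio between 0.8 and the set upper limit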
NS3h inh CB = HCV NS3 helicase inhibitors, primary screen, biochemical, fluorescence polarization, ChemBridge library | NS3h Cy5-dT15 DNA binding | inhibition, % at 100 µM | 16,000 tested, 1.6% active | AID 687043, 2013;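 active means inhibition above the average over every tested compound plus 3 SD, cut at about 40% in these data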
Numbers stand for hits; – = inactive.

SMILES | Cy5 interf NS3h | NS3h inh CB
CCCCOP(=O)(OCCCC)C(Nc1ccccc1)c1ccc(OC)cc1 (configuration not stated) | – | –
CCOC(=O)c1c(-c2ccc(Br)cc2)csc1NC(=O)c1cccc([N+](=O)[O-])c1 | – | –
Cc1ccc(N(CC(=O)NCC(C)NC(=O)CN(c2ccc(C)cc2)S(C)(=O)=O)S(C)(=O)=O)cc1 (configuration not stated) | – | –
O=C1NC(=S)NC(=O)C1=Cc1ccccc1OCc1ccccc1Cl | – | –
O=C(Nc1nnc(Cc2ccc(Cl)cc2)s1)c1ccccc1F | 0.7 | –
COC(=O)C1=C(C)N(c2ccc(C)cc2)/C(=C\c2ccc(OCC(=O)Nc3ccccc3)cc2)C1=O | – | –
COc1ccccc1NC(=O)/C(=C\c1cccs1)NC(=O)c1ccc(C(C)(C)C)cc1 | – | –
Cc1cc(=O)n2ccc(CN(C)C)c(O)c2n1 | 0.621 | –
O=C1NC(=O)C(=Cc2ccccc2OCCOc2ccccc2)C(=O)N1 | – | –
O=C(Nc1ccc(NC(=O)c2ccc(-c3ccc([N+](=O)[O-])cc3)o2)cc1)c1ccco1 | 0.67 | –
CC1CCN(S(=O)(=O)c2ccc(NC(=O)c3ccc(-c4ccccc4)cc3)cc2)CC1 | 1.36 | –
Cc1ccc(NC(=O)C2C3CC/C=C\CCC32)cc1 (configuration not stated) | – | –
CCOc1ccc(/C=N\N=C2\C(=O)Nc3ccccc32)cc1 | – | –
C/C(=N/N=C1\NC(=O)C(CC(=O)Nc2ccc(Cl)cc2Cl)S1)c1ccc(Cl)cc1 (configuration not stated) | – | –
Cn1c(=O)cc(-c2ccccc2)c2ccccc21 | 0.69 | –
N/C(=N/OC(=O)C(c1ccccc1)c1ccccc1)c1cccnc1 | – | –
O=C1/C(=C/c2ccc(I)o2)SC(=S)N1Cc1ccccc1 | 0.66 | –
O=C1/C(=C\c2ccc(-c3ccccc3Cl)o2)SC(=S)N1Cc1ccccc1 | – | –
NC1=NC(=O)/C(=C/c2cccc(Oc3ccccc3)c2)S1 | – | –
O=C(N/N=C/c1ccccc1O)c1cncc(Br)c1 | – | –
O=C(Cc1ccccc1)NC(NC(=S)Nc1ccccc1Cl)C(Cl)(Cl)Cl (configuration not stated) | – | –
Cc1ccccc1CN1CCN(S(C)(=O)=O)CC1 | – | –
O=c1c2c(nc3cc(-c4cccs4)[nH]n13)CCC2 | – | –
O=C(/C=C/c1ccc(/C=C/C(=O)c2cccc(N3C(=O)C=CC3=O)c2)cc1)c1cccc(N2C(=O)C=CC2=O)c1 | – | –
COc1ccc(Br)cc1CN1CCN(S(C)(=O)=O)CC1 | 0.67 | –
SMILES | Cy5 interf NS3h | NS3h inh CB
CCCCCC12CCC(O)(CC1)C/C2=N\NS(=O)(=O)c1ccc(C)cc1 | 0.73 | –
CCOC(=O)CNC(=O)c1ccc(OC)cc1 | 0.709 | –
O=C(CSc1nc2ccccc2o1)c1ccc2c(c1)Cc1ccccc1-2 | 0.64 | –
COC(=O)c1c(C)oc2ccc(OCc3ccc([N+](=O)[O-])cc3)cc12 | – | –
CCN(CC)C(=O)c1sc(NC(=O)C(C)(C)C)c(C(=O)OC)c1C | – | –
Cc1ccccc1NC(=S)NCCOc1ccccc1Cc1ccccc1 | 0.6 | –
Cc1ccc(N2C(=O)CC(N3CCSCC3)C2=O)cc1 (configuration not stated) | – | –
O=C(NC(=C(Cl)Cl)S(=O)(=O)c1ccc(Cl)cc1)c1ccccc1 | 0.79 | –
O=C(CCCOc1ccc(Cl)cc1Cl)Nc1ncn[nH]1 | – | –
CCOc1ccc(NC(=S)NC(=O)/C=C/c2ccc(OC)c(OC)c2)c([N+](=O)[O-])c1 | 0.8 | –
CCCCC/C=C/C(=O)Nc1cccc2ccccc12 | – | –
COc1ccc(C(=O)NCCCNc2ccc([N+](=O)[O-])cc2Cl)cc1OC | – | –
CC(C(=O)O)N1C(=O)/C(=C/c2ccccc2)SC1=S (configuration not stated) | 1.2 | –
COc1cc(/C=N\Nc2ccnc3cc(Cl)ccc23)ccc1O | 0.34 | –
O=C(c1cc(Cl)ccc1Cl)N(Cc1ccccc1)c1ccccn1 | 0.62 | –
O=C(Nc1ccccc1)c1ccc(-c2ccccc2)cc1 | 1.23 | –
COc1ccc(C/C(N)=N\OC(=O)COc2ccc3ccccc3c2)cc1 | – | –
O=C(O)CCC(=O)N1N=C(c2c(-c3ccccc3)c3cc(Cl)ccc3[nH]c2=O)CC1c1ccc([N+](=O)[O-])cc1 (configuration not stated) | – | –
COC(=O)c1cc(NC(=O)S(=O)(=O)c2ccc(C)cc2)cc(C(=O)OC)c1 | – | –
CCc1ccccc1NC(=O)[C@H]1CC=CC[C@H]1C(=O)O | 0.74 | –
Cc1ccc(/C=C/C(=O)NC(=S)Nc2ccc(S(N)(=O)=O)cc2)cc1 | – | –
COc1ccc(CN2CCN(S(C)(=O)=O)CC2)c(OC)c1 | 0.69 | –
COc1cc(/C=C2\SC(=S)N(C)C2=O)ccc1OC(=O)c1cccc(C)c1 | – | –
